Data as given in publication PMC6925144, “A prospective compound screening contest identified broader inhibitors for Sirtuin 1” (Scientific Reports, 2019).
In all, about 3,200 compounds were measured (“TSA(without NAD+) / Primary screening (TSA) / delta Tm (K)”: median about -0.07, highest 2% from about 0.37 on). The list comes from a sample in which the highest values are over-represented; it also holds similar structures and randomly drawn compounds.

Molecular target: NAD-dependent deacetylase Sirtuin 1 (human, UniProt Q96EB6)
Sequence (Q96EB6 2-747 limits assumed): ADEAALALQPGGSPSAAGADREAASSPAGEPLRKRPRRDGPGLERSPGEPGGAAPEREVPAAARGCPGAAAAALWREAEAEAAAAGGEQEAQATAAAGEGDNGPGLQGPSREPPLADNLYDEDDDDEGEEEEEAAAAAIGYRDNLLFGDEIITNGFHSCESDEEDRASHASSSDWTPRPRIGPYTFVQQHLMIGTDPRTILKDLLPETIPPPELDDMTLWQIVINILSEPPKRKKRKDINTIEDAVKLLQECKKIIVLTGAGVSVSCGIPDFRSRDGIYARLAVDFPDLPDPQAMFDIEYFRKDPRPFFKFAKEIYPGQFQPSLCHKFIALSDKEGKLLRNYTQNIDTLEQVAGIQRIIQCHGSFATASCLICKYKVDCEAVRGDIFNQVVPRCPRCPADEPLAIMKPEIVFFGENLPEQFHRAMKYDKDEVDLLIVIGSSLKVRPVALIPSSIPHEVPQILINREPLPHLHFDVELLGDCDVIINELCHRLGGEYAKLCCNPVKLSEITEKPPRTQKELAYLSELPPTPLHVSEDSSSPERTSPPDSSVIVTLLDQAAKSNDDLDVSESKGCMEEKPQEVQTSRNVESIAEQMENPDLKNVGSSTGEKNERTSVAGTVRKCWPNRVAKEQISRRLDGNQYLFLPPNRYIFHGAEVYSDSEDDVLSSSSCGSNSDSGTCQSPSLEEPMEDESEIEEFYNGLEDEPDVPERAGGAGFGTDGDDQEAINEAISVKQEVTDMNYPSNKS
Assay: primary screen, delta tm
Parameters: single well (n = 1)
Details: 10 µM
Method in brief: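 Thermal shift of Sirtuin 1 measured without NAD+, compound at 10 µM (n = 1); value is ΔTm, with hits defined as ΔTm > 0.45 K or < −1.5 K. Hits retested at 5, 10, 20 µM (n = 4) and counterscreened on bovine carbonic anhydrase and ABL1 SH2 domain.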

Row | Structure (SMILES) | TSA(without NAD+) / Primary screening (TSA) / delta Tm (K)
1 | COc1ccccc1NC(=O)COc1ccc(C(=O)OCC(=O)NC23CC4CC(CC(C4)C2)C3)cc1OC | 0.08 K
2 | CC(C)CCN1C(=O)c2ccc(C(=O)OCC(=O)NC(C)C34CC5CC(CC(C5)C3)C4)cc2C1=O (stereo not shown) | 0.48 K
3 | COc1cccc(NC(=S)Nc2cccc(S(=O)(=O)N(C)c3ccccc3)c2)c1 | -0.03 K
4 | O=C(Nc1cccc(S(=O)(=O)N2CCOCC2)c1)c1cn(-c2ccccc2)nc1-c1ccccc1 | -0.02 K
5 | NC(=O)C1CCN(c2ncnc3c2c(-c2ccccc2)cn3-c2cccc(C(F)(F)F)c2)CC1 | -0.07 K
6 | Cc1ccc(C(C)(C)C)cc1S(=O)(=O)Nc1cccc(C(=O)NNC(=O)c2cccc(S(=O)(=O)Nc3cccc(C(F)(F)F)c3)c2)c1 | 1.22 K
7 | O=S1(=O)CCC(N2CCN(c3ncnc4c3oc3ccccc34)CC2)C1 (stereo not shown) | -0.11 K
8 | O=C1NC(=S)N/C1=C\c1cc(Br)ccc1O | -0.23 K
9 | CC(Nc1cccc(C(N)=O)c1)C1CN(Cc2ccccc2)CCO1 (stereo not shown) | -0.18 K
10 | Cc1sc2ncnc(N3CCC(C(N)=O)CC3)c2c1C | -0.11 K
11 | C=CCOc1cccc(C2C(C(=O)c3ccco3)=C(O)C(=O)N2CCCN2CCOCC2)c1 (stereo not shown) | -0.08 K
12 | CCOC(=O)c1ccc(S(=O)(=O)N2CCC(C(=O)OCC(=O)NCC34CC5CC(CC(C5)C3)C4)CC2)cc1 | -0.13 K
13 | NC(=O)NCc1ccc(C(=O)Nc2nc(-c3c[nH]c(C(N)=O)c3)cs2)cc1 | -0.03 K
14 | Cc1sc2nc(CSc3ccccc3)nc(N3CCC(C(N)=O)CC3)c2c1C | 0.52 K
15 | CN(CC(=O)Nc1cccc2ccccc12)C(=O)C1=COCCO1 | -0.23 K
16 | CN(c1ccccc1)S(=O)(=O)c1ccc(C(=O)Nc2cccc(S(=O)(=O)N3CCOCC3)c2)cc1 | 0.02 K
17 | Cc1nc(-c2ccccn2)[nH]c(=O)c1CC(=O)NCc1cccc(Oc2ccccc2)c1 | 0.09 K
18 | CC1Cc2ccccc2N1c1ncnc2ccsc12 (stereo not shown) | 0.07 K
19 | O=C(Nc1cccc(S(=O)(=O)N2CCOCC2)c1)c1cccc(S(=O)(=O)N2CCc3ccccc32)c1 | 0.37 K
20 | Cc1ccc(C23CC4CC(CC(C(=O)OCC(N)=O)(C4)C2)C3)cc1C | -0.22 K
21 | COCCNc1nnc(SCc2cc(=O)oc3c(C)c(O)ccc23)s1 | -0.74 K
22 | Cc1nc(-c2ccc(CCNC(=O)c3ccc(NC(N)=O)cc3)s2)cs1 | 0.23 K

Row | Structure (SMILES) | TSA(without NAD+) / Primary screening (TSA) / delta Tm (K)
23 | O=C(CCc1c[nH]c2ccccc12)Nc1nnc(-c2ccccc2)o1 | 0.52 K
24 | O=C(Nc1cccc(S(=O)(=O)N2CCOCC2)c1)C(c1ccccc1)c1ccccc1 | 0.09 K
25 | COc1ccc(C(N)=O)cc1NC(=O)c1nc2nc(C)cc(C)n2n1 | -0.15 K
26 | CN(c1ccccc1)S(=O)(=O)c1cccc(C(=O)NCCc2c[nH]c3ccccc23)c1 | 0.16 K
27 | CC(NC(=O)COC(=O)CCCN1C(=O)c2cccc3cccc(c23)C1=O)C12CC3CC(CC(C3)C1)C2 (stereo not shown) | -0.34 K
28 | CN(c1ccccc1)S(=O)(=O)c1cccc(NC(=O)CCCc2c[nH]c3ccccc23)c1 | 0.52 K
29 | NC(=O)c1ccc(CNC2CCCCCC2)o1 | -0.05 K
30 | Cc1ccc(NC(=O)CN2CCN(C(=O)c3ccc(-c4ccc(Cl)cc4)o3)CC2)cc1 | 0.08 K
31 | NC(=O)c1ccc(CN2CCSCC2)cc1 | 0.06 K
32 | Cc1sc(NC(=O)C2CCN(c3ncc(C(F)(F)F)cc3Cl)CC2)c(C(N)=O)c1C | 0.28 K
33 | CC(=O)Nc1ccc(CNCc2ccccc2CN2CCCC2)cc1 | -0.12 K
34 | Cc1ccc(C(=O)Nc2nc3ccc(NS(=O)(=O)c4ccc5c(c4)CCC(=O)N5)cc3s2)s1 | 0.66 K
35 | O=C1CCc2cc(NC(=O)c3cccnc3)ccc2N1 | -0.04 K
36 | Cc1oc2cc(OC(C)C(=O)NCc3ccco3)ccc2c(=O)c1-c1c(F)cccc1Cl (stereo not shown) | -0.11 K
37 | NC(=O)C1CCN(C(=O)c2ccc3[nH]c4c(c3c2)CCCC4)CC1 | 0.17 K
38 | COc1ccc(Br)cc1/C=C1/Cc2ccccc2C1=O | -0.08 K
39 | CC(c1ccc(S(N)(=O)=O)cc1)N(C)Cc1nc2ccccc2c(=O)[nH]1 (stereo not shown) | -0.15 K
40 | COc1ccc(NC(=S)NN)cc1OC | 0.37 K
41 | COc1ccc(-c2nn(-c3ccccc3)cc2CN(CCCCCCN(Cc2cn(-c3ccccc3)nc2-c2ccc(OC)cc2)C(=O)CCC(=O)O)C(=O)CCC(=O)O)cc1 | 0.37 K
42 | CN(c1ccccc1)S(=O)(=O)c1cccc(NC(=O)CCc2c[nH]c3ccccc23)c1 | 0.38 K
43 | Cc1ccc(C23CC4CC(CC(C(=O)OCC(=O)Nc5ccc(S(N)(=O)=O)cc5)(C4)C2)C3)cc1 | 0.32 K
